Results on 17 compounds are retold here after ChEMBL document CHEMBL1961873, “Compounds: GSK PKIS; Assays: Nanosyn kinase panel” (2012).

The target of assay [1] is T1, Tyrosine-protein kinase ITK/TSK (Homo sapiens) (UniProt Q08881).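 Further: values are mean percent inhibition of ITK from the GSK PKIS screen.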
T1 sequence (whole entry): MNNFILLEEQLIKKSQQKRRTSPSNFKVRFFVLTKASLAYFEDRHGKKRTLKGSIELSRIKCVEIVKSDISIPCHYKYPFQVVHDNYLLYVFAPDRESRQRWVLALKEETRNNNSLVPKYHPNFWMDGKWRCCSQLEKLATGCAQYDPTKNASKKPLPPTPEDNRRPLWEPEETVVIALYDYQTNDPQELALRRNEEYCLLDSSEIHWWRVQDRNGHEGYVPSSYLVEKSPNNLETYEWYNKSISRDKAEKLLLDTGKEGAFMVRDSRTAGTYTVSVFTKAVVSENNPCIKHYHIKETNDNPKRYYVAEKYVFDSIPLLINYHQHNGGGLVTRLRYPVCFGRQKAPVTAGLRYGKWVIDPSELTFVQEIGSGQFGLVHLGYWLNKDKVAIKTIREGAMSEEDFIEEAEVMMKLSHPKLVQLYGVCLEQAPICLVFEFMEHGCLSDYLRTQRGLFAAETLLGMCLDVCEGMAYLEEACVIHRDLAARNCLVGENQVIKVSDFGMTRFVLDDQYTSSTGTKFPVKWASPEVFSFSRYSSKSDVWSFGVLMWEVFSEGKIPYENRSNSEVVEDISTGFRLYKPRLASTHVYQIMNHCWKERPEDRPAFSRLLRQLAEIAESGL
The note with it: at 1 µM.

Assay [2] concerns the target Tyrosine-protein kinase JAK1 (Homo sapiens) (UniProt P23458). Conditions: at 0.1 µM.
Assay [3] shares this target. Conditions: at 1 µM.
Assay [4] addresses Tyrosine-protein kinase JAK2 (Homo sapiens) (UniProt O60674). The note with it: at 0.1 µM.
Assay [5] shares this target. The note with it: at 1 µM.
Assay [6] addresses T2, Tyrosine-protein kinase JAK3 (Homo sapiens) (UniProt P52333).
T2 sequence (whole entry): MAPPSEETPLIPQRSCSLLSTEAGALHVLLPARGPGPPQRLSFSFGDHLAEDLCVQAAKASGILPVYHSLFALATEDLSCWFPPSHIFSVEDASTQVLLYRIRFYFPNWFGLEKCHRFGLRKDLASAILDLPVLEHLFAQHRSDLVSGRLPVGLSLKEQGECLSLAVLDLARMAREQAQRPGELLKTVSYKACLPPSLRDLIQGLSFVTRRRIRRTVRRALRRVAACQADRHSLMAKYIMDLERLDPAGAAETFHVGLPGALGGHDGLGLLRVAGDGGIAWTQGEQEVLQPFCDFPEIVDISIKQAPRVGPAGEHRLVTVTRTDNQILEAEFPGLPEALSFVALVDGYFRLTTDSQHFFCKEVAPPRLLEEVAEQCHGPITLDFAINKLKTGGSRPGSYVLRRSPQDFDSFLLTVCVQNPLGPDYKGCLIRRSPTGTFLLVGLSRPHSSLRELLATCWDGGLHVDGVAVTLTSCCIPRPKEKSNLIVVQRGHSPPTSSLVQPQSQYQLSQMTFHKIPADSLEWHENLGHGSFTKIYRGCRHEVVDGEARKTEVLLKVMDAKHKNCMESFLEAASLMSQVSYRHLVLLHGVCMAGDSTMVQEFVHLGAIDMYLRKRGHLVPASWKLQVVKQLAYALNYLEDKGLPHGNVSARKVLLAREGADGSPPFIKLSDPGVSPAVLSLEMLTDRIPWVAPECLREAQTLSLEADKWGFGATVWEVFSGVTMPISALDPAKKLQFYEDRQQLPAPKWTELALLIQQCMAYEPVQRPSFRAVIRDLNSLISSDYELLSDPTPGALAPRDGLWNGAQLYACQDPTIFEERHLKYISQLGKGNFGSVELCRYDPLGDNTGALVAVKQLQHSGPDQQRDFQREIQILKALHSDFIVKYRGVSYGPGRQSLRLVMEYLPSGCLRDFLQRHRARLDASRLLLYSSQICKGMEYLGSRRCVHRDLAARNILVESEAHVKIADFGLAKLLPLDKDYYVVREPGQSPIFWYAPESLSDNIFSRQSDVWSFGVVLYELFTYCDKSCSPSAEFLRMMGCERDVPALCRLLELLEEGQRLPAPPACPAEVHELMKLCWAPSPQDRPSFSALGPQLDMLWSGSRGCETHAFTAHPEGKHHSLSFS
The note with it: at 0.1 µM.

Assay [7] deals with T2, Tyrosine-protein kinase JAK3 (Homo sapiens). The note with it: at 1 µM.
The target in assay [8] is Vascular endothelial growth factor receptor 2 (Homo sapiens) (UniProt P35968). The note with it: at 0.1 µM.
Vascular endothelial growth factor receptor 2 (Homo sapiens), sequence (P35968 whole entry): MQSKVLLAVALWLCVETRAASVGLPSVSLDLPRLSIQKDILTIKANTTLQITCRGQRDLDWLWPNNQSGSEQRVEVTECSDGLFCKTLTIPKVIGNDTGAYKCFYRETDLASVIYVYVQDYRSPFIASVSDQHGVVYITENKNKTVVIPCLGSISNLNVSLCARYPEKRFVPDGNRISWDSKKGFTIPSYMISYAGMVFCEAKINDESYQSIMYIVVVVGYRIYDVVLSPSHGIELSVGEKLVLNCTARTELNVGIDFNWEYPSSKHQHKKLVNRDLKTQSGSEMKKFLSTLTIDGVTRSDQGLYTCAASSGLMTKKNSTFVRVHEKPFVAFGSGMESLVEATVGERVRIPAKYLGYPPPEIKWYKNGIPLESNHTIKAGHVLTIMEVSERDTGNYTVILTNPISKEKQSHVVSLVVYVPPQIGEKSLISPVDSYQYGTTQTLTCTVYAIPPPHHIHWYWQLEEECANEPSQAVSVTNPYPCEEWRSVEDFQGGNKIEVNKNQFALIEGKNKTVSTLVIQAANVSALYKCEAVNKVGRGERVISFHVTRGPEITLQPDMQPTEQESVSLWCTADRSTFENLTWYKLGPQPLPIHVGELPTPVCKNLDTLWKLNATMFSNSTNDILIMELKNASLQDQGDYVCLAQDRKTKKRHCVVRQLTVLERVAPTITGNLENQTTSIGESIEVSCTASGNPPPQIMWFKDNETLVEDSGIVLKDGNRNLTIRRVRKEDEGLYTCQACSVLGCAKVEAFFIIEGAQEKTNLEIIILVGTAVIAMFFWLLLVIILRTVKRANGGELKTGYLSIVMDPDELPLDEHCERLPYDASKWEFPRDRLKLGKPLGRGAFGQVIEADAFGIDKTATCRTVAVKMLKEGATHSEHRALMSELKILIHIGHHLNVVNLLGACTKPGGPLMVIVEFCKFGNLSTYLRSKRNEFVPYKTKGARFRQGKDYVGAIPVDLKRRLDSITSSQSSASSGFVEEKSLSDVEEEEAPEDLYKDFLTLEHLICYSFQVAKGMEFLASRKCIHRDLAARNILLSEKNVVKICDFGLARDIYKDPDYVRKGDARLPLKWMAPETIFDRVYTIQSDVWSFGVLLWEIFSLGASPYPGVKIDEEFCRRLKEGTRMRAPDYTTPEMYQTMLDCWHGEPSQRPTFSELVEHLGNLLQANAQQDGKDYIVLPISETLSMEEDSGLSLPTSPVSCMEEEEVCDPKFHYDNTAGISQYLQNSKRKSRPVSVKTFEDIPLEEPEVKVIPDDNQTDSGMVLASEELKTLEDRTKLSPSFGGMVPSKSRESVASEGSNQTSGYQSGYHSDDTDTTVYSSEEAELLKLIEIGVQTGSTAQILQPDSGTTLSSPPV
Assay [9] shares this target. Conditions: at 1 µM.
The target in assay [10] is Mast/stem cell growth factor receptor Kit (Homo sapiens) (UniProt P10721). The note with it: at 0.1 µM.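 Further: values are mean inhibition of KIT, from the GSK PKIS dataset.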
Mast/stem cell growth factor receptor Kit (Homo sapiens), sequence (P10721 whole entry): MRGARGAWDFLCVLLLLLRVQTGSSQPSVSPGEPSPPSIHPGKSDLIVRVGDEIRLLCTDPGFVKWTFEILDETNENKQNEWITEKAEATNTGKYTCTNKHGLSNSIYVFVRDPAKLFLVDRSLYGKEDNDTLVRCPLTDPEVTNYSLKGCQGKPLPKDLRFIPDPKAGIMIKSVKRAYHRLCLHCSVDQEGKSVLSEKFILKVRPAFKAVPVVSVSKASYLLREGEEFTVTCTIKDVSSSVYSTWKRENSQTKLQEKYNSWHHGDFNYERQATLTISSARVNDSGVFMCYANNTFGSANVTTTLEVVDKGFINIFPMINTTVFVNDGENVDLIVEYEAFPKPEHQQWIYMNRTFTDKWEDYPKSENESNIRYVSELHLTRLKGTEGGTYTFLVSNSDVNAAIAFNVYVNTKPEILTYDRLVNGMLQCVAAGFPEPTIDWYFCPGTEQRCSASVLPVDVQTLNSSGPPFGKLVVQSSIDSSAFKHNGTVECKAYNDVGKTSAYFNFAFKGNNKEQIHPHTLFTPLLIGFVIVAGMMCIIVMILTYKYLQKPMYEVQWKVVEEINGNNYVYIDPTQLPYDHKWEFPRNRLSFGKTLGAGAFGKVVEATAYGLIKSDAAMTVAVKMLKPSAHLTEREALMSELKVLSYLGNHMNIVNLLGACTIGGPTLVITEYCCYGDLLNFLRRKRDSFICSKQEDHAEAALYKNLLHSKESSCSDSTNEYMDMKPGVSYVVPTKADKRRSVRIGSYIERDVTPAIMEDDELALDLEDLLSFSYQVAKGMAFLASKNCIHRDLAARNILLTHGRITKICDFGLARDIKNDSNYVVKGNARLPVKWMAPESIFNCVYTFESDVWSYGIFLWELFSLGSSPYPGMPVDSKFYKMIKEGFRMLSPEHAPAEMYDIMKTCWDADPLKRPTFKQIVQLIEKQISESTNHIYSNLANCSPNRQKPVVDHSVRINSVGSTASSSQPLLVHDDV

Tyrosine-protein kinase JAK1 (Homo sapiens), sequence (P23458 whole entry): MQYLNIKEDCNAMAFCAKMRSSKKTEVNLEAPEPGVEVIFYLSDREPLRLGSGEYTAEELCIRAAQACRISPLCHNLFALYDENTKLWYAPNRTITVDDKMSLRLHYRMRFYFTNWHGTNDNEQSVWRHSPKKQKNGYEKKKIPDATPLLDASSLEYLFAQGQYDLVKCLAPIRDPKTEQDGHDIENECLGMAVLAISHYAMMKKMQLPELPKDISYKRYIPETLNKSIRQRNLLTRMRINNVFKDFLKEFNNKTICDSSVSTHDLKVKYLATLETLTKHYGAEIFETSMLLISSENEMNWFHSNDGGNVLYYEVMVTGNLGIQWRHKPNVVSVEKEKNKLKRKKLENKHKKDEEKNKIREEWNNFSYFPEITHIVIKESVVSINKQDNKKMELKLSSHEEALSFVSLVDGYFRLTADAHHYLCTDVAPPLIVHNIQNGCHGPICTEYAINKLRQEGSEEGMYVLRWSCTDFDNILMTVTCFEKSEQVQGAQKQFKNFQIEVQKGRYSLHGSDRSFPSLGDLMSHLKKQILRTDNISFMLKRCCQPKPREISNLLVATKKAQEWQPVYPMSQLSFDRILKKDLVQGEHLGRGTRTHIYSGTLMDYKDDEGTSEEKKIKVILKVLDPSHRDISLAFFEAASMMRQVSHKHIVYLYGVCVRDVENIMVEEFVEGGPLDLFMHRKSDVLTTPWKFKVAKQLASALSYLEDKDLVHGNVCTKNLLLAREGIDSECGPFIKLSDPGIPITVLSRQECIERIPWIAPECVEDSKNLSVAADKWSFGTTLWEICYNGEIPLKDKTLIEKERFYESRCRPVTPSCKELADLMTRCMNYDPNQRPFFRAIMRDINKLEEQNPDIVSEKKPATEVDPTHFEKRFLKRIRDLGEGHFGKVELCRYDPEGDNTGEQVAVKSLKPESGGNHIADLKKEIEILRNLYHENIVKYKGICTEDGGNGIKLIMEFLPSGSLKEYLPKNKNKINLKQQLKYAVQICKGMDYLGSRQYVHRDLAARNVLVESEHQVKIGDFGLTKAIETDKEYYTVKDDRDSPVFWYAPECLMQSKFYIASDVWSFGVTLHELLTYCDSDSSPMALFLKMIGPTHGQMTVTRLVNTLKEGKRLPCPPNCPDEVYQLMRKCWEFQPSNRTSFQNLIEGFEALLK
Tyrosine-protein kinase JAK2 (Homo sapiens), sequence (O60674 whole entry): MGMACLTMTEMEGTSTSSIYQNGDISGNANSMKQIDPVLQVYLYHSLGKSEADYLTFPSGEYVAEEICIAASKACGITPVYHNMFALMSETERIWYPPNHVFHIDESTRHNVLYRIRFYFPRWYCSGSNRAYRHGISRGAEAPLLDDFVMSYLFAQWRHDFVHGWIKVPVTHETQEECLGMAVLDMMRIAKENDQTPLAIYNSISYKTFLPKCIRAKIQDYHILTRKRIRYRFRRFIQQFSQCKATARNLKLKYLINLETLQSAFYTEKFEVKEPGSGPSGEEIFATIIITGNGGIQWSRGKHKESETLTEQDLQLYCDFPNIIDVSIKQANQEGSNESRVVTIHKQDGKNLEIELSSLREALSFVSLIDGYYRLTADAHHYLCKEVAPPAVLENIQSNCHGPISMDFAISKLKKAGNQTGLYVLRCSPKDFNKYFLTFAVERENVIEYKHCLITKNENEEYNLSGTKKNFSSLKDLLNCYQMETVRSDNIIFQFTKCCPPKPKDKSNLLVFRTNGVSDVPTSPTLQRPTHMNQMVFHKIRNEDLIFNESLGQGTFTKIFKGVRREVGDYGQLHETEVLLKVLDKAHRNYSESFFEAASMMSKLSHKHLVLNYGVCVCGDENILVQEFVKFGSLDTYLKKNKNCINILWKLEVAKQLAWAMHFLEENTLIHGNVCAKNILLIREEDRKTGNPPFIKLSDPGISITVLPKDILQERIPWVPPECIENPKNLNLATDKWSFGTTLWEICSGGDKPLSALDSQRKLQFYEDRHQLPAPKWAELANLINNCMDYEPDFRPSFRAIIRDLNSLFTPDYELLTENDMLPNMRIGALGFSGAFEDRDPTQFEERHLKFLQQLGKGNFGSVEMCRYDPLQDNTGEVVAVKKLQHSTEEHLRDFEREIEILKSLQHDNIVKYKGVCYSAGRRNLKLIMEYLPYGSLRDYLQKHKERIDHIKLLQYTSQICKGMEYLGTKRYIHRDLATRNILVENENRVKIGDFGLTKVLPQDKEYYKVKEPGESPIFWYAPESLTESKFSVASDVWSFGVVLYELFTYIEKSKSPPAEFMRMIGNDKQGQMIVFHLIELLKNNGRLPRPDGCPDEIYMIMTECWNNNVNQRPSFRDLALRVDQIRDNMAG

As to `Cc1ccc(C(=O)NC(C)C)cc1-c1ccc(C(=O)NCC2CC2)cc1`, the inhibition (commonly the change of the read-out against control, counted positive when it falls) in [1] was -0.47%; in [2] it was -3.33%; in [3], -1.59%; in assay [4] it was -1.52%; in assay [5] it was -1.28%; in assay [6] it was 0.73%. The inhibition in assay [7] is 1.51%; in [8], -1.43%; in assay [9], 0.78%; in assay [10], -2.99%.
On to `Fc1ccc(-c2ncn(C3CCNCC3)c2-c2ccnc(Oc3ccc4c(c3)OCO4)n2)cc1`, for which the inhibition is 3.21% in assay [1]; 3.3% in assay [2]; 4.29% in [3]; 0.42% in assay [4]; 1.47% in assay [5]; -2.3% in assay [6]. Also, the inhibition is -2.01% in assay [7], 9.3% in assay [8], 12.5% in [9] and 7.99% in assay [10].
Regarding `COc1cc(Nc2ncc3c(C)nc(-c4cccc(C(F)(F)F)c4)n3n2)cc(OC)c1OC`, the inhibition in assay [1] is 13.5%; in assay [2], 3.02%; in assay [3], 8.95%; in assay [4], 1.27%; in [5], 11.1%; in assay [6], -0.52%. The inhibition in assay [7] came to 4.91%; in assay [8], 4.26%; in [9], 8.61%; in assay [10], 11.1%.
For the compound `CCc1ccc(Oc2nccc(-c3c(-c4ccc(F)cc4)ncn3C3CCNCC3)n2)cc1`, the inhibition in assay [1] was 2.38%; in [2], 4.16%; in assay [3] it was 4.5%; in assay [4], 1.64%; in assay [5], 2.94%; in assay [6] it was -1.25%. Also, the inhibition is -0.22% in assay [7], 5.19% in assay [8], 13.5% in assay [9] and 4.71% in [10].
Turning to `C/C(Nc1ccc(S(N)(=O)=O)cc1)=C1/C(=O)Nc2ccccc21`, the inhibition in assay [1] is 4.72%; in assay [2], -6.57%; in assay [3], -1.09%; in [4], -0.57%; in [5], 0.27%; in assay [6], -0.45%. The inhibition is 6.44% in assay [7], 9.11% in assay [8], 44.5% in assay [9] and 38.4% in [10].
In the case of `COc1cc2ncn(-c3cc(OCc4ccccc4C(F)(F)F)c(C(C)=O)s3)c2cc1OC`, the inhibition in assay [1] was 6.89%; in assay [2], 2.15%; in [3], 2.47%; in [4], 1.06%; in [5], -0.01%; in [6] it was -2.98%. Also, the inhibition in assay [7] is -1.59%; in [8], 3.96%; in assay [9] it was 7.57%; in assay [10] it was 3.46%.
On to `NCc1ccc(-n2c(-c3nonc3N)nc3cnccc32)cc1`, for which the inhibition was 2.4% in assay [1]; 4.99% in assay [2]; 5.42% in assay [3]; 1.95% in assay [4]; 2.09% in [5]; -0.04% in [6]. The inhibition in assay [7] was 1.57%; in assay [8], 10.5%; in [9], 22.8%; in assay [10], 5.81%.
As to `NC(=O)c1cc(-c2ccc(F)cc2)cc(-c2ccncc2)c1N`, the inhibition in [1] is -0.8%; in assay [2] it was 3.49%; in [3] it was 12.2%; in [4], 1.44%; in [5] it was 1.06%; in assay [6] it was -0.87%. Also, the inhibition in [7] is -2.1%; in assay [8], 6%; in assay [9], 6.66%; in assay [10] it was 11.9%.
`Nc1nccc(-c2c(-c3ccc(F)cc3)ncn2C2CCC(O)CC2)n1` (stereo not given): the inhibition was 0.63% in assay [1]; -6.08% in assay [2]; -2.41% in assay [3]; -0.54% in assay [4]; -0.27% in [5]; 1.29% in [6]. The inhibition in assay [7] was 2.69%; in assay [8] it was 2.29%; in assay [9] it was 17.2%; in assay [10], -1.79%.
Consider `CCS(=O)(=O)c1ccc(OC)c(Nc2ncc(-c3cccc(-c4ccccc4F)c3)o2)c1`, for which the inhibition in [1] is 2.37%; in [2] it was -2.17%; in assay [3], 1.93%; in assay [4], 0.19%; in assay [5] it was 2.27%; in assay [6] it was 1.2%. For the same compound, the inhibition was found to be 13.9% in assay [7], 66.9% in [8], 89.5% in assay [9] and 53.7% in assay [10].
`O=C(Nc1n[nH]c2cc(-c3cc(F)ccc3F)ccc12)C1CC1`: the inhibition in assay [1] is 7.94%; in assay [2], 3.49%; in assay [3] it was 8.44%; in [4], 1.64%; in [5] it was 1.73%; in [6], -0.26%. Also, the inhibition in assay [7] was -0.99%; in assay [8], 6.28%; in assay [9], 12%; in assay [10] it was 4.01%.
Regarding `C#Cc1cccc(Nc2ncnc3ccc(OCCCCNCCS(C)(=O)=O)cc23)c1`, the inhibition is -2.14% in assay [1]; 0.29% in assay [2]; 13.4% in assay [3]; 1% in assay [4]; 0.71% in [5]; -4.71% in assay [6]. Also, the inhibition was -3.57% in assay [7], 14.2% in [8], 19.6% in assay [9] and 4.93% in assay [10].
As for `Cc1nnc(-c2ccc(C)c(-c3ccc(C(=O)NCc4ccc(Cl)cc4)cc3)c2)o1`, the inhibition in assay [1] is -2.86%; in [2] it was 4.61%; in [3] it was 16.9%; in assay [4], 1.06%; in assay [5], 1.06%; in assay [6] it was -4.26%. Further, the inhibition in assay [7] was -4.85%; in assay [8] it was 4.61%; in assay [9] it was 5.62%; in [10] it was 4.95%.
For `NC(=O)c1ccc(Oc2nccc(-c3c(-c4ccc(F)cc4)ncn3C3CCNCC3)n2)cc1`, the inhibition was 2.32% in assay [1]; 3.88% in assay [2]; 0.7% in assay [3]; 2.78% in assay [4]; 3.18% in [5]; -0.36% in assay [6]. Also, the inhibition in assay [7] is -0.92%; in [8], 4.96%; in assay [9] it was 9.7%; in [10], 7.24%.
With `Fc1ccc(-c2ncn(C3CCNCC3)c2-c2ccnc(Oc3ccc(F)c(F)c3)n2)cc1`, the inhibition was -2.62% in assay [1]; 3.04% in [2]; 7.49% in assay [3]; 1.1% in assay [4]; 0.69% in assay [5]; -5.49% in [6]. The inhibition is -1.81% in [7], 6.78% in assay [8], 11.5% in [9] and 1.92% in assay [10].
Take `COc1cc(C)c(N(C)C(=O)CN(C)C)cc1Nc1nc(Nc2cccc(F)c2C(N)=O)c2cc[nH]c2n1`: the inhibition in assay [1] is -1.94%; in assay [2] it was 3.43%; in assay [3] it was -5.28%; in assay [4], 0.96%; in assay [5] it was 1.71%; in assay [6], -3.43%. The inhibition in [7] is -3.47%; in assay [8] it was 1.87%; in assay [9] it was 1.78%; in assay [10], 0.03%.
Take `COc1ccc2cc(-c3c(-c4ccncc4)nc(-c4ccc([S+](C)[O-])cc4C)n3C)ccc2c1` (stereo not given): the inhibition was 0.95% in [1]; -3.09% in assay [2]; 4.21% in assay [3]; 0.25% in assay [4]; -0.49% in [5]; 0.51% in [6]. Moreover, the inhibition was 0.61% in assay [7], 8.24% in [8], 49% in [9] and -0.44% in assay [10].
